A selection: hits, their analogues and other compounds. The true share with any hit is near 2.4%.
Pol eta inh-1: inhibitors of human DNA polymerase eta | Q9Y253 | recombinant Pol eta, fluorescent DNA replication assay | Potency, µM (series often up to 114 µM), inactives show top-dose activity change, negative = inhibition, usual class: inhibitors | hit rate 1.2% among 390,000 | AID 588591; further: on the % scale 0 is the no-effect control and ±100 the full control effect
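Pol eta at 10 nM preincubated with compounds 15 min at room temperature; reaction started with fluorescent substrate (50 nM final) and read kinetically at 0 and 10 min.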
POLI inh: inhibitors of human DNA polymerase iota. Potency, µM (top dose mostly 115 µM), inactives show at the top dose activity, negative = inhibition, actives largely listed as inhibitors. hit rate 1% among 390,000. Q9UNA4. Pol iota fluorescent replication assay, 10 min. AID 588590
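Pol iota at 10 nM preincubated 15 min with compounds at room temperature; reaction started with fluorescent substrate, 50 nM final. Fluorescence read kinetically at 0 and 10 min; buffer-only wells as negative control.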
FEN1 inh-1: blocks human flap endonuclease 1; P39748; Recombinant FEN1 flap cleavage, fluorescence, 15 min; Potency, µM (titrated, usually from 114 µM), for inactives: at the highest dose activity change, negative = inhibition, actives largely listed as inhibitors; hit rate 0.35% among 390,000; further: on the % scale 0 is the no-effect control and ±100 the full control effect; nearly all actives have a fitted effect of over 65% in size
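Read-out was taken twice, immediately and after 15 min, following addition of 50 nM substrate to 10 nM FEN1 that had sat with test compound for 15 min at room temperature. Curves came from a four-parameter Hill model.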
Pol kappa inh-1: blocks human DNA polymerase kappa activity; purified Pol kappa, fluorescent DNA synthesis assay, 10 min; AID 588579; hit rate 0.53% among 400,000; Potency, µM (series often up to 107 µM), without a hit: at the top dose activity, negative = inhibition, usual class: inhibitors; further: on the % scale 0 is the no-effect control and ±100 the full control effect
Target sequence (Q9UBT6 whole entry, looked up): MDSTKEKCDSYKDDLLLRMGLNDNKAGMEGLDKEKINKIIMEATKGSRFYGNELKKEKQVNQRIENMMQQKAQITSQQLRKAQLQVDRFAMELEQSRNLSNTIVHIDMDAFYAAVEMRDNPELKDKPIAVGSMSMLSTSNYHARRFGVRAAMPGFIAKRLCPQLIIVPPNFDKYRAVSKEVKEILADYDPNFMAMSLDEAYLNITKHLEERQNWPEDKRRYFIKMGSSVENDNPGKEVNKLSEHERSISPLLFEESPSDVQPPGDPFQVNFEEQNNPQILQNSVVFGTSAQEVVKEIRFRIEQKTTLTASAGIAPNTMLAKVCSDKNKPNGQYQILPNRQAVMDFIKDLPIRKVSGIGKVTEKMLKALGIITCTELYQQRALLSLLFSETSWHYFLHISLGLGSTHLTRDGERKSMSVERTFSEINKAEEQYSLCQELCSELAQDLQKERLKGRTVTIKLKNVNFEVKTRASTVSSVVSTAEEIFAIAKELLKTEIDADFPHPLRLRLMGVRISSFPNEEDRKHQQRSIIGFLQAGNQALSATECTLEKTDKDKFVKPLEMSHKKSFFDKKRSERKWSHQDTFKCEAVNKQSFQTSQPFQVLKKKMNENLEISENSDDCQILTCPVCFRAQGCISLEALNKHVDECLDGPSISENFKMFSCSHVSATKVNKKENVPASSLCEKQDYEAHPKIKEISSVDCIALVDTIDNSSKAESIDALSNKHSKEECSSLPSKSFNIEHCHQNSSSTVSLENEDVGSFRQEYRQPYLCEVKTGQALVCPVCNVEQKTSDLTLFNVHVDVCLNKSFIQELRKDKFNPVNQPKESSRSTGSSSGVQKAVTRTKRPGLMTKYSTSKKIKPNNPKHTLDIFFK
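Activity was followed as the change in fluorescence between reads at 0 and 10 min after starting the reaction with 50 nM substrate. Beforehand, 10 nM polymerase had been preincubated with compound for 15 min at room temperature.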
POLB inh: inhibitors of human DNA polymerase beta; AID 485314; Potency, µM (top dose mostly 114 µM), inactives show at the highest dose activity change, negative = inhibition, hits mostly inhibitors; P06746; hit rate 1.3% among 340,000; Pol beta primer extension/strand displacement, fluorescence kinetic; further: on the % scale 0 is the no-effect control and ±100 the full control effect
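10 nM enzyme + cpd, 15 min RT; start with substrate 50 nM final; read 0 min and after 10 min RT. Corrected, normalized data; 4-parameter Hill curve fit.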
WRN helicase inh: blocks human WRN helicase; Potency, µM (doses to about 114 µM), for the others: at the top dose activity change, negative = inhibition, most hits filed as inhibitors; Q14191; WRN helicase unwinding, fluorescent forked duplex, kinetic; AID 651768; hit rate 0.46% among 360,000; further: on the % scale 0 is the no-effect control and ±100 the full control effect; nearly all actives have a fitted effect of over 55% in size
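Fluorescence dequenching readout, ex 525 nm/em 598 nm, kinetic mode: forked duplex DNA (100 nM final) with adjacent fluorophore and quencher unwound by WRN (20 nM final) with 2 mM ATP. Compound preincubation 15 min, room temperature.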
TbPGK inh: validation of Trypanosoma brucei phosphoglycerate kinase inhibitors | hit rate 79% among 500 | shares compounds with Pol kappa inh-1 | TbPGK coupled GAPDH assay, Kinase-Glo luminescence | Potency, µM (series often up to 57.5 µM), for the others: at the highest dose activity change, negative = inhibition, usual class: inhibitors; further: on the % scale 0 is the no-effect control and ±100 the full control effect; nearly all actives have a fitted effect of over 65% in size
Pol iota confirm: Confirm cherry-picked inhibitors of human polymerase iota; shares compounds with Pol kappa inh-1; Pol iota primer extension, TAMRA/BHQ fluorescence; Potency, µM, actives largely listed as inhibitors; hit rate 77% among 1,500; AID 720496
Pol kappa inh-2: Pol kappa (human) inhibition, cherry-pick confirmation | shares compounds with Pol eta inh-1 | purified Pol-kappa, fluorescent strand-displacement substrate | Potency, µM, hits mostly inhibitors | hit rate 76% among 920 | AID 720501
Pol eta inh-2: Pol eta (human) inhibition, cherry-pick confirmation | shares compounds with Pol eta inh-1 | Pol eta primer extension, TAMRA/BHQ fluorescence, 10 min | Potency, µM, hits mostly inhibitors | hit rate 64% among 2,600 | AID 720502
FEN1 inh-2: FEN1 inhibition, cherry-pick retest | shares compounds with FEN1 inh-1 | FEN1 flap cleavage, TAMRA/BHQ2 fluorogenic DNA substrate | Potency, µM, hits mostly inhibitors | hit rate 79% among 880; further: nearly all actives have a fitted effect of over 60% in size
Starred values were filed as active, the others as inactive; u = inconclusive; x = not tested or not shown; ! = not confirmed by another sample; [ ] = remark or other dose. The call rests on the fitted dose curve; in most records, active means well fitted curve in the direction sought with a large enough effect; inconclusive means small, poorly fitted or top-dose-only effect, or another doubt; inactive means no such curve, though single readings can be large; an effect the other way counts as inactive or inconclusive. Potency means the concentration at half of the fitted maximal effect.

SMILES | Pol eta inh-1 | POLI inh | FEN1 inh-1 | Pol kappa inh-1 | POLB inh | WRN helicase inh | Pol iota confirm | Pol eta inh-2 | FEN1 inh-2 | others
C[C@H]1c2cccc(O)c2C(=O)C2C(=O)C3(O)C(=O)C(C(N)=O)C(=O)[C@@H](N(C)C)[C@@H]3[C@@H](O)[C@@H]21 (some centres undefined) | -10% | u | u | -16% | x | 9% | x | x | x
O=C1C2CC=C(Cl)CC2C(=O)N1CCCCCCN1C(=O)C2CC=C(Cl)CC2C1=O (centres undefined) | 20µM* | 18µM* | -22% | 79µM* | 20µM* | u | 60* | 30* | x
O=C(COC(=O)c1ccc(Br)o1)Nc1cccc(S(=O)(=O)N2CCOCC2)c1 | -22% | 5% | -21% | 0% | x | 5% | x | x | x
NS(=O)(=O)c1ccc(N/N=C/c2ccc(O)c(O)c2O)c([N+](=O)[O-])c1 | 2.5µM* | 2.8µM* | 10µM* | 10µM* | 1.3µM* | u | 17* | 15* | 15*
COc1ccc(C(=O)Nc2ccc(NC(=O)c3ccco3)cc2)cc1 | 6% | -15% | -1% | -10% | -18% | 2%[57.1 µM] | x | x | x
Oc1cc2c(cc1O)C1c3ccc(O)c(O)c3OCC1(O)C2 (centres undefined) | 7.1µM* | 7.9µM* | 35µM* | 0.18µM* | 13µM* | 28µM* | 24* | 27* | u | TbPGK inh=5.8µM*
Cc1cc(Cl)ccc1NC(=O)c1cccc(NC(=O)N2CCSc3ncccc32)c1 | -17% | 18% | 13% | 0% | -1% | x | x | x | x
O=C1/C(=C\c2c(NCCOCCO)nc3ccccn3c2=O)SC(=S)N1Cc1ccco1 | 79µM* | u | u | u | 18µM* | 22µM* | u | x | 85*
CCCc1nnc(NC(=O)Cc2coc3ccc(C)cc23)s1 | -3% | 2% | 19% | -14% | -2% | x | x | x | x
O=C(O)c1cc(O)c2c(c1)[C@H]([C@H]1c3cc(C(=O)O)cc(O)c3C(=O)c3c(O[C@@H]4O[C@H](CO)[C@@H](O)[C@H](O)[C@H]4O)cccc31)c1cccc(OC3O[C@H](CO)[C@@H](O)[C@H](O)[C@H]3O)c1C2=O (some centres undefined) | -99% | -83% | 1.3µM* | 0.71µM* | x | 4µM* | x | x | x | TbPGK inh=2.9µM*
O=C(CS(=O)(=O)c1cccc2nsnc12)N1CCN(c2ccccc2F)CC1 | -20% | 4% | -6% | -14%[60.1 µM] | 35% | x | x | x | x
CC1OC(Oc2c(-c3cc(O)c(O)c(O)c3)oc3cc(O)cc(O)c3c2=O)C(O)C(O)C1O (centres undefined) | u | u | 2.2µM* | 50µM* | 14µM* | -3%[11.6 µM] | u | x | 2.7*
O=C(O)C(c1ccccc1)N1C(=O)/C(=C\c2ccc(-c3ccc(Br)cc3)o2)SC1=S (centres undefined) | u | 11µM* | 20µM* | u | u | u | 42* | 27* | 76*
Cc1ccccc1NC(=O)CSc1nnc(-c2ccco2)n1N | -13% | 43% | -1% | 4% | x | -12% | x | x | x
COc1cccc(NC(=O)CSc2nc(=O)n(Cc3ccccn3)c3c2CCC3)c1 | -13% | 12% | -8% | -9%[60.1 µM] | 26% | x | x | x | x
CN(C)CCNC(=O)c1cccc2nc3cccc(F)c3nc12 | u | 89µM* | 14µM* | u | x | -18%[11.6 µM] | 42* | x | 19* | Pol kappa inh-2=17*
O=C(O)c1ccccc1NS(=O)(=O)c1ccc(N/N=C/c2ccc(O)c(O)c2)c([N+](=O)[O-])c1 | 2.5µM* | 7.9µM* | 28µM* | 32µM* | x | 11µM* | 27* | 30* | 48* | TbPGK inh=10µM*;Pol kappa inh-2=17*
Cc1cc(=O)oc2cc(NC(=O)CC(N)C(=O)O)ccc12 (centres undefined) | x | x | x | -8%[12 µM] | x | x | x | x | x
C=Cc1c(C)c2cc3[nH]c(cc4nc(cc5nc(cc1[nH]2)C(C)=C5CCC(=O)O)C(CCC(=O)O)=C4C)c(C)c3C=C | 4.5µM* | 10µM* | 35µM* | 9.5µM* | 1.4µM* | 35µM* | 3* | 2.7* | 34* | TbPGK inh=0.23µM*
COc1cccc(CN(C(=O)/C=C/c2ccco2)C2CCS(=O)(=O)C2)c1 (centres undefined) | u | 45µM* | -3% | 89µM* | u | -14% | u | u | x
Cc1cc(C)n2nc(C(=O)N/N=C/c3c4ccccc4cc4ccccc34)nc2n1 | u | -1% | 45µM* | -16% | u | u | 67* | u | u
COc1cc(/C=C(\C#N)C(=O)Nc2cccc(C(=O)O)c2)ccc1OCc1ccc(Cl)cc1 | 56µM* | u | u | u | 10µM* | -5%[11.6 µM] | u | x | 76*
O=c1cc(CSc2nnc(NC3CCCCC3)s2)nc2sccn12 | 10% | 13% | 5% | -15% | 22% | 4% | x | x | x
COc1ccc(Cl)cc1NC(=O)Cn1c(=O)n(Cc2cccs2)c(=O)c2cccnc21 | -11% | -21% | -12% | -18% | -14% | x | x | x | x
O=C(CSc1nnc(-c2cccc(S(=O)(=O)N3CCCC3)c2)n1-c1ccccc1)Nc1ccc(C(=O)O)cc1 | 35µM* | u | u | u | 32µM* | 50µM* | 42* | 43* | 76*
SMILES | Pol eta inh-1 | POLI inh | FEN1 inh-1 | Pol kappa inh-1 | POLB inh | WRN helicase inh | Pol iota confirm | Pol eta inh-2 | FEN1 inh-2 | others
COc1cccc(NC(=O)Cn2cc(C(=O)c3ccc(C)cc3)c(=O)c3cc(OC)ccc32)c1 | 79µM* | u | 79µM* | 2% | 20µM* | x | 47* | x | u
Cc1ccc2oc(=O)n(CCNC(=O)Nc3ccc(Cl)cc3)c2c1 | -4% | 6% | 8% | 4% | 47% | x | x | x | x
COc1cccc2c1ncc1c(-c3ccc(C)cc3)nn(-c3ccc(F)cc3)c12 | -6% | -1% | -6% | -13%[60.1 µM] | 36% | x | x | x | x
Cc1ccc(NC(=O)CN2C(=O)N/C(=C\c3cccn3-c3ccc(C(=O)NC#N)cc3)C2=O)cc1 | x | x | x | x | x | x | 38* | 43* | 30*
CN(C)c1ccc(N=Nc2ccc(C(=O)O)cc2)cc1 | 3.5µM* | 11µM* | u | 32µM* | 10µM* | u | 21* | 4.3* | 38*
CN(CCC#N)C(=O)COC(=O)c1c2c(nc3ccccc13)/C(=C\c1ccco1)CC2 | 11µM* | 4µM* | 50µM* | 22µM* | x | u | 17* | 34* | 67*

Compound activity as filed in PubChem BioAssay.
